Screens from PubChem.
Bst PK mod = modulators of Bacillus stearothermophilus pyruvate kinase. purified pyruvate kinase, luminescence ATP production; ribose 5-phosphate activator present at AC10. Potency, µM. hit rate 1.2% among 51,000. AID 361; in the data active = potency below about 11 µM; inconclusive = mostly about 12 µM to 25 µM;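 the screen sought inhibitors and activators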
TSHR ag = agonists of human thyroid stimulating hormone receptor. P16473. HEK293-CNG-TSHR cells (CNG channel as cAMP sensor), membrane potential dye, cAMP. Potency, µM (series often up to 57.1 µM), usual class: activators. hit rate 0.48% among 73,000. AID 926; active = well fitted activation curve with a large enough effect in the main read-out, with a control signal flat, not every such curve was filed as active; inconclusive = small, poorly fitted or top-dose-only effect, or a change in a side signal; inactive = no such curve, though single readings can be large or run the other way; reference of the percent scale not stated here;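 note: the control signal comes from parental cells without the receptor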
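cAMP rise detected as CNG-channel membrane depolarization by fluorescent dye (emission 590 nm), 30 min after compound, following 60 min dye loading containing 100 uM RO 20-1724 at room temperature. Cells: TSHR/CNG HEK 293, with parental CNG HEK 293 as control.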
HEK293 cAMP cs = counter-screen for TSHR agonists: cAMP increase in parental HEK293 | parental HEK293 CNG cAMP sensor, membrane potential fluorescence | Potency, µM (highest dose often 57.1 µM), most hits filed as activators | hit rate 2.5% among 73,000 | AID 938; note: nearly all actives have a fitted effect of over 55% in size
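Counterscreen for endogenous-receptor signalling: CNG-channel HEK 293 cells report cAMP rise by membrane depolarization. After 60 min dye equilibration with 100 uM RO 20-1724, compounds incubated 30 min before bottom-read fluorescence at 590 nm.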
FLuc inh = inhibitors of firefly luciferase; AID 411; Potency, µM (series often up to 57.1 µM), actives largely listed as inhibitors; P08659; hit rate 2.2% among 72,000; purified firefly luciferase, luminescence, 8 min; note: nearly all actives have a fitted effect of over 40% in size
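Here, luciferase activity is measured as luminescence following an 8 min room-temperature reaction at 10 uM ATP, pH 7.2. Every library sample is titrated.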
ALOX15 inhib = blocks human 15-lipoxygenase activity. hit rate 1.4% among 74,000. P16050. Potency, µM (titrated, usually from 57.1 µM), actives largely listed as inhibitors. purified 15hLO-1, xylenol orange hydroperoxide absorbance. AID 887; note: nearly all actives have a fitted effect of over 55% in size
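40 nM 15hLO-1 + cpd, 15 min RT; start w/ 50 uM AA (final), 6 min RT; stop/detect w/ 200 uM XO + 300 uM Fe(II) in 50 mM H2SO4, 30 min; A573/A405. Buffer 25 mM Hepes pH 7.5, 0.01% Triton X-100. No-enzyme wells as negative control.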
Tau fil binding = binders of human tau filaments; P10636; Potency, µM (highest dose often 57.1 µM); hit rate 2% among 71,000; recombinant tau filaments, thioflavin S fluorescence, 15 h; filaments grown with octadecylsulfate alongside compound;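 note: actives lower thioflavin S fluorescence by blocking filaments or displacing dye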
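Quantitative HTS: thioflavine S signal from ODS-induced tau filaments, excited at 450 nm, emission 510 nm. Conditions: 1 uM tau, 30 uM ODS, 15 h at 37 C, pH 7.4.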
Of the large screens only hits and unclear results are named; the others gave an inactive call; ! = a repeat was not active. Shown are actives, neighbours in structure and some others; about 7.8% of the full set was active somewhere. Unless noted, calls come from the whole dose curve; as a rule, active = well fitted curve in the direction sought with a large enough effect; inconclusive = small, poorly fitted or top-dose-only effect, or another doubt; inactive = no such curve, though single readings can be large; an effect the other way counts as inactive or inconclusive.

Cc1ccccc1-c1cc(N2CCNCC2)ncn1	none (no result: Bst PK mod)
COc1ccccc1-c1nnc2sc(COc3ccc(Cl)cc3Cl)nn12	TSHR ag inconclusive, HEK293 cAMP cs inconclusive
Cc1cc(C(=O)CN2C(=O)c3ccccc3S2(=O)=O)c(C)n1-c1ccccc1	Bst PK mod inconclusive, FLuc inh 7.9µM
CC(=O)N(C)c1nc(-c2ccc(Cl)cc2)cs1	none
O=c1cc(CSc2nnc(COc3ccc(Cl)cc3)o2)c2ccccc2[nH]1	TSHR ag inconclusive, HEK293 cAMP cs 25.1µM
Cc1ccc(OCC(=O)Nc2cccc(O)c2)cc1C	FLuc inh 15.8µM (no result: Bst PK mod)
CC1(C)[C@@H](O)CC[C@@]2(C)[C@H]1CC[C@]1(C)[C@H]2C(=O)C=C2[C@@H]3C[C@@](C)(C(=O)O)CC[C@]3(C)CC[C@@]21C	TSHR ag inconclusive, HEK293 cAMP cs inconclusive, Tau fil binding inconclusive (no result: Bst PK mod, ALOX15 inhib)
COc1ccc(-n2c(=O)c(C)nc3cnc(Oc4cccc(Cl)c4)nc32)cc1	TSHR ag inconclusive, HEK293 cAMP cs 16µM (no result: Bst PK mod)
O=C(Nc1nc(-c2ccc(Cl)s2)cs1)c1ccncc1	TSHR ag inconclusive, HEK293 cAMP cs inconclusive, Tau fil binding 25µM
NC(=O)c1ccccc1NC(=O)CS(=O)(=O)Cc1ccccc1	Bst PK mod 2.95
Cc1n[nH]c(C)c1S(=O)(=O)N(CC(=O)N1CCc2ccccc21)c1ccc(C(C)C)cc1	none (no result: Bst PK mod)
CC1CCN(Cc2nc3c(c(=O)n(C)c(=O)n3C)n2Cc2c(F)cccc2Cl)CC1	none
O=C(CSc1nc(O)c(C2CCCCC2)c(=O)[nH]1)Nc1ccc(Cl)cc1	none
CCC1c2ccc(C)n2CCN1C(=O)Nc1ccccc1OC (stereo not drawn)	ALOX15 inhib 3.2µM (no result: Bst PK mod)
CC(=O)N1CCN(c2nc3cc4c(cc3nc2NS(=O)(=O)c2ccccc2)OCCO4)CC1	none
O=c1oc2ccccc2cc1O	none (no result: Bst PK mod, TSHR ag, HEK293 cAMP cs, FLuc inh, Tau fil binding)
COc1ccc(-c2nnc(SCC(=O)N(Cc3ccccc3)C(C)(C)C)o2)cc1OC	TSHR ag inconclusive, HEK293 cAMP cs 32µM
O=C(c1cnn2c(C(F)(F)F)cc(-c3ccco3)nc12)N1CCCCCC1	TSHR ag inconclusive, HEK293 cAMP cs 31.6µM, Tau fil binding inconclusive (no result: Bst PK mod)
COc1cc(NC(=O)CC(C)C)ccc1NC(=O)c1ccco1	FLuc inh 16µM (no result: Bst PK mod)
CCOC(=O)CSc1nc(-c2ccc3c(c2)OCO3)ccc1C#N	Bst PK mod 4.3, FLuc inh 4µM (no result: TSHR ag, HEK293 cAMP cs, ALOX15 inhib, Tau fil binding)
C=CCn1c(SCC(=O)Nc2cc(C)c(Cl)cc2OC)nnc1-c1ccco1	TSHR ag inconclusive, HEK293 cAMP cs 25µM
C[C@H]1[C@H](O)[C@@H](C)C=CC=CC=CC=CC=CC=CC=C[C@H](O[C@@H]2O[C@@H](C)[C@H](O)[C@@H](N)[C@@H]2O)C[C@@H]2O[C@](O)(C[C@@H](O)C[C@@H](O)[C@@H](O)CC[C@@H](O)C[C@@H](O)CC(=O)O[C@H]1C)C[C@H](O)[C@H]2C(=O)O	ALOX15 inhib 2µM (no result: Bst PK mod)
COc1cc(S(=O)(=O)NC2CCCCC2)ccc1Cl	ALOX15 inhib inconclusive, Tau fil binding 16µM
N[C@H](CCC(=O)NCC(=O)O)C(=O)O	Tau fil binding inconclusive (no result: Bst PK mod)
CN1[C@@H](c2ccccc2)CC(=NO)C[C@H]1c1ccccc1	none (no result: Bst PK mod)
CCOc1ccccc1CN(Cc1ccco1)S(=O)(=O)c1ccc(-n2cnnn2)c(OC)c1	TSHR ag inconclusive, HEK293 cAMP cs 10µM
CCOC(=O)c1[nH]c(C)c(C(=O)c2cc(F)ccc2F)c1C	TSHR ag 32µM
CCOC(=O)c1cnc(-n2nc(C)cc2C)nc1NC	none (no result: Bst PK mod)
COc1ccc2oc(C(=O)c3ccccc3)c(NC(=O)CN3CCN(C)CC3)c2c1	TSHR ag inconclusive, HEK293 cAMP cs inconclusive, Tau fil binding 4µM
Cc1csc(NC(=O)CSc2nnc(-c3cccs3)n2C)n1	none
